Inconclusive results are not listed. Activity calls are given as the source filed them. The call rests on the fitted dose curve; in most records, active means well fitted curve in the direction sought with a large enough effect; inconclusive means small, poorly fitted or top-dose-only effect, or another doubt; inactive means no such curve, though single readings can be large or run the other way.
biological target: Calcium and integrin-binding protein 1 (Homo sapiens) (UniProt Q99828); assay: Validation qHTS for Identification of Calcium Integrin Binding protein 1 (CIB1) Competitor (AID 1508618); settings: CIB1-GST / FITC-alphaIIb peptide fluorescence polarization; series mostly up to 114 µM
Description: Assay Provider: Ulhas P. Naik, PhD
Sidney Kimmel Medical College
Thomas Jefferson University, Philadelphia, PA
Primary function of platelets is to maintain hemostasis. At the site of vascular injury, platelets adhere to adhesive proteins such as collagen and von Willebrand factor. Adherent platelets are activated and generate soluble platelet agonists such as thrombin, ADP and thromboxane A2. Following exposure of circulating platelets to these agonists, results in platelet shape change, granule secretion and activation of platelet integrin alphaIIb-beta3. Ligand binding to activated integrin alphaIIb-beta3 triggers outside-in signaling, leading to platelet aggregation, stabilization of platelet plug, and clot retraction. Upon atherosclerotic plaque rupture also causes platelet plug formation, which underlies a number of cardiovascular diseases such as myocardial infraction and stroke. A number of anti-platelet drugs such as aspirin, clopidogrel, prasugrel, vorapaxar, and eptifibatide are currently available to prevent the thrombotic complications. However, these anti-platelet agents have several limitations including inherent variability in individual responses, developing resistance, and serious bleeding side effects. For these reasons they are not suitable for long-term protection. Based on the experiences with current anti-platelet drugs, it appears that the most useful therapeutic approach is to intersect the secondary responses such as integrin outside-in signaling or recruitment of platelets by TxA2 and secreted ADP. Compounds, which can largely preserve the primary hemostatic function of platelets but inhibit secondary response will be most desired therapeutic agents for treatment of cardiovascular disease.
CIB1 is a calcium integrin binding protein, which specifically interact with the alphaIIb subunit of integrin alphaIIb-beta3. Binding of CIB1 to alphaIIb regulates the outside-in signaling in platelets, which is needed for thrombus stabilization and thrombus growth. […] Therefore, we propose that discovery of a small molecule that can prevent the association of CIB1 and alphaIIb-beta3 will be a potential anti-platelet agent that can block the thrombus formation without undue effect on hemostasis.
To develop fluorescence polarization (FP) assay using fluorescently labeled alphaIIb peptide and CIB1 protein. Using FP assay characterize the binding affinity, competitive inhibition, and acceptable Z factor (0.5 to1) in order to perform the HTS to identify small molecule compound that can prevent CIB1 binding to platelet integrin alphaIIbbeta3. This assay is screened against the NCATS LOPAC library to validate the amenability of the assay to qHTS.
[1] Naik MU, Nigam A, Manrai P, et al. CIB1 deficiency results in impaired thrombosis: the potential role of CIB1 in outside-in signaling through integrin alpha IIb beta 3. J Thromb Haemost. 2009;7(11):1906-1914. doi:10.1111/j.1538-7836.2009.03581.
SEQUENCE No. (1, 2, 3, etc.); […] (e.g., Cells, Incubation, Reagent, etc.); VALUE and DESCRIPTION.
1; Reagent; 3 uL; Protein or buffer (4/3x)
2; Compound; 46 nL; Control inhibitor / compound library
3; Time; 15 min; Room temperature incubation
4; Reagent; 1 uL; Fluorescent labeled peptide (4x)
5; Time; 1000 rpm; Centrifuge
6; Time; 15 min; Room temperature incubation
7; Detection; Ex 480/ Em 540; ViewLux Fluorescence Read
NOTES (numbers refer to sequence above)
1; Protein Mixture: C1B1-GST (final concentrations of 1 uM). Buffer composition: 5 mM HEPES pH 7.4, 125 mM NaCl, 5 mM CaCl2, 0.01% Tween20.
2; Control Inhibitor: unlabeled peptide (final concentration range 17.4 nM to 572 uM). Compound Library final concentration range 18.3 nM to 114 uM.
3; Room temperature incubation.
4; Fluorescent Labeled Peptide: FITC-aIIb (final concentration of 100 nM). Sequence of alphaIIb peptide: Acetyl-[…]-FITC (purity is 95.83%).
6; Room temperature incubation.
[…]

Calcium and integrin-binding protein 1 (Homo sapiens), sequence (Q99828 whole entry, looked up): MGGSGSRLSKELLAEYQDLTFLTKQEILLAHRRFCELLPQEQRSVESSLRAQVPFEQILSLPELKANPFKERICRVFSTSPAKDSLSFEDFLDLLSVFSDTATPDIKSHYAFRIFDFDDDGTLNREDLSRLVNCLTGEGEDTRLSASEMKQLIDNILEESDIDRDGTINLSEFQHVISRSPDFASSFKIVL

SMILES	outcome
CN(C)CCCN1c2ccccc2Sc2ccc(Cl)cc21	inactive
CCN(CC)CCNC(=O)c1cc(Cl)c(N)cc1OC	inactive
C#CCN(C)Cc1ccccc1	inactive
CC[C@H]1CN2CCc3cc(OC)c(OC)cc3[C@@H]2C[C@@H]1C[C@H]1NCCc2cc(OC)c(OC)cc21	inactive
CC(C)(C)[C@]1(O)CCN2C[C@H]3c4ccccc4CCc4cccc(c43)[C@@H]2C1	inactive
CC(C)(C)c1onc(OCP(=O)(O)O)c1CC(N)C(=O)O (stereo not given)	inactive
CN1CCN(C2Cc3ccccc3Sc3ccc(Cl)cc32)CC1 (stereo not given)	inactive
CC(CN(C)C)CN1c2ccccc2CCc2ccccc21 (stereo not given)	inactive
CC(C(O)c1ccc(O)cc1)N1CCC(Cc2ccccc2)CC1 (stereo not given)	inactive
CNCC(O)c1ccc(O)c(O)c1 (stereo not given)	inactive
Nc1cc(=O)[nH]c(N)n1	inactive
CNC(=O)Oc1ccc2c(c1)[C@]1(C)CCN(C)[C@@H]1N2C	inactive
C[C@H]1O[C@@H](n2cc(F)c(=O)[nH]c2=O)[C@H](O)[C@@H]1O	inactive
CC1=C(CC(=O)O)c2cc(F)ccc2/C1=C\c1ccc(S(C)(=O)=O)cc1	inactive
Nc1ncnc2c1ncn2[C@@H]1O[C@H](CO)[C@@H](O)[C@H]1O	inactive
CC(=O)c1ccc2c(c1)N(CCCN(C)C)c1ccccc1S2	inactive
CC1=C(/C=C/C(C)=C/C=C/C(C)=C/C(=O)O)C(C)(C)CCC1	inactive
COCCOC(=O)C1=C(C)NC(C)=C(C(=O)OC/C=C/c2ccccc2)C1c1cccc([N+](=O)[O-])c1 (stereo not given)	inactive
CC(=O)OCC(=O)[C@@]1(O)CC[C@H]2[C@@H]3CCC4=CC(=O)CC[C@]4(C)[C@H]3C(=O)C[C@@]21C	inactive
CC(C)C(=O)c1c(C(C)C)nn2ccccc12	inactive

SMILES	outcome
CC(CN1c2ccccc2Sc2ccccc21)N(C)C (stereo not given)	inactive
NC(=O)c1ncn([C@@H]2O[C@H](CO)[C@@H](O)[C@H]2O)n1	inactive
CNCCCC1c2ccccc2C=Cc2ccccc21	inactive
N=c1c[n+](N2CCOCC2)[n-]o1	inactive
CCN(CC)CCNC(=O)c1c(C)[nH]c(/C=C2\C(=O)Nc3ccc(F)cc32)c1C	inactive
CCCCN(CCCC)CC(O)c1cc(Cl)cc2c1-c1ccc(Cl)cc1/C2=C/c1ccc(Cl)cc1 (stereo not given)	inactive
OCc1cc(C(O)CNCCCCCCOCCCCc2ccccc2)ccc1O (stereo not given)	inactive
CN(C)CCC=C1c2ccccc2CCc2ccccc21	inactive
Cc1cc(N)c2ccccc2[n+]1CCCCCCCCCC[n+]1c(C)cc(N)c2ccccc21	inactive
O=C1N=C(O)CN1/N=C/c1ccc(-c2ccc([N+](=O)[O-])cc2)o1	inactive
C[C@](N)(Cc1ccc(O)cc1)C(=O)O	inactive
O=C1NC(=O)[C@@]2(CCOc3ccc(F)cc32)N1	inactive
CCN(CC)C(C)CN1c2ccccc2Sc2ccccc21 (stereo not given)	inactive
C[C@]12C[C@H](O)[C@H]3[C@@H](CCC4=CC(=O)CC[C@@]43C)[C@@H]1CC[C@@H]2C(=O)CO	inactive
C[C@H](NC(CCc1ccccc1)C(=O)O)C(=O)N1CCC[C@H]1C(=O)O (stereo not given in full)	inactive
CCN(CC)CCOC(=O)C1(C2CCCCC2)CCCCC1	inactive
CC(C)c1c(C(=O)Nc2ccccc2)c(-c2ccccc2)c(-c2ccc(F)cc2)n1CC[C@@H](O)C[C@@H](O)CC(=O)O	inactive
CN(C)CCOC(C)(c1ccccc1)c1ccccn1 (stereo not given)	inactive
Cc1c(O)cccc1C(=O)N[C@@H](CSc1ccccc1)[C@H](O)CN1C[C@H]2CCCC[C@H]2C[C@H]1C(=O)NC(C)(C)C	inactive
CN1CCC[C@@H]1Cc1c[nH]c2ccc(CCS(=O)(=O)c3ccccc3)cc12	inactive

— PubChem BioAssay (NCATS)
